Measured values published in PubChem BioAssay (NCATS).
Results filed as inconclusive are left out. Entries that show only a call come without a potency. A number with no mark means an inactive call. Active and inactive are the calls of the source. Calls come from the whole dose curve; as a rule, active = well fitted curve in the direction sought with a large enough effect; inconclusive = small, poorly fitted or top-dose-only effect, or another doubt; inactive = no such curve, though single readings can be large; an effect the other way counts as inactive or inconclusive.

Tests used:
[1] = target: Cellular tumor antigen p53 (Homo sapiens) (UniProt P04637); test: Primary qHTS for small molecule compounds that upregulate eGFP-tagged delta133p53alpha (in N-terminal) cells. (AID 2060322); conditions: NCI-H358 eGFP-delta133p53alpha fluorescence, 24 h; activation: active compounds read high; note: nearly all actives have a fitted effect of over 75% in size; note: potency is the fitted concentration of half-maximal effect; for activation: series mostly up to about 56 µM
Method in brief: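 NCI-H358 cells pre-induced 24 h with 10 ng/ml doxycycline to express N-terminal eGFP-delta133p53alpha, then dosed 24 h at 37C without doxycycline; fixed, Hoechst-stained, GFP intensity by laser scanning cytometry, normalized to DMSO (0%) and 57.5 uM 5-azacytidine (100%).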

[2] = target: Aldehyde dehydrogenase, mitochondrial (Homo sapiens) (UniProt P05091); test: qHTS for Inhibitors of the Aldehyde Dehydrogenase Family (ALDH2) Primary screen (AID 2061308); note: nearly all actives have a fitted effect of over 55% in size
[3] = target: Retinaldehyde dehydrogenase 3 (Homo sapiens) (UniProt P47895); test: qHTS for Inhibitors of the Aldehyde Dehydrogenase Family (ALDH1A3) Primary screen (AID 2061315)

Cellular tumor antigen p53 (Homo sapiens), sequence (P04637 whole entry, looked up): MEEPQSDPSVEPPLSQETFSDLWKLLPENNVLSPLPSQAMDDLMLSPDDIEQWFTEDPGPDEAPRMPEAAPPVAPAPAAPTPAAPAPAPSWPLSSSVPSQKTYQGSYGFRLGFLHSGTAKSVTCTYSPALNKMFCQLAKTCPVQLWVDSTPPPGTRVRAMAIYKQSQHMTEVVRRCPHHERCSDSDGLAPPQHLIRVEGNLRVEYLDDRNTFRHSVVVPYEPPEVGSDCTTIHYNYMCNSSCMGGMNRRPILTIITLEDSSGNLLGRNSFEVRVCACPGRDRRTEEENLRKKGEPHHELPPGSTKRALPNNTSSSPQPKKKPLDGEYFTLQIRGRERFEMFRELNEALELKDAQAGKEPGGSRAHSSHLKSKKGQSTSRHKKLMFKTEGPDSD

| SMILES | Potency [1] | Potency [2] | Potency [3] | activation [1] | activity change, negative = inhibition [2] | activity change, negative = inhibition [3] |
| --- | --- | --- | --- | --- | --- | --- |
| NC1CCC(Nc2cc(-c3cccc(NCc4cccc(F)c4)n3)c(Cl)cn2)CC1 (centres undefined) | 1510 nM (active) | inactive | inactive | – | – | – |
| CC(=O)c1c(C)cc(O[C@@H]2O[C@H](CO)[C@@H](O)[C@H](O)[C@H]2O)cc1O | – | inactive | inactive | -9.92% | – | – |
| NC(=O)C1=CC2C3C=CC2C(OC3=O)O1 (centres undefined) | – | inactive | inactive | 27.5% | – | – |
| COc1ccc(Oc2c(Cl)cnn(C3c4ccccc4-c4ccccc43)c2=O)cc1 | – | inactive | inactive | 13.4% | – | – |
| CC1(C)C[C@H]2C3=CCC4[C@@]5(C)CC[C@H](O[C@H]6O[C@H](C(=O)O)[C@@H](O)[C@H](O)[C@H]6O[C@H]6O[C@H](CO)[C@@H](O)[C@H](O)[C@H]6O[C@@H]6O[C@H](CO)[C@@H](O)[C@H](O)[C@H]6O)[C@](C)(CO)C5CC[C@@]4(C)[C@]3(C)CC[C@@]2(C)[C@H](O[C@@H]2OC[C@H](O)[C@H](OC3O[C@H](CO)[C@@H](O)[C@H](O)[C@H]3O)[C@H]2O)[C@@H]1O (some centres undefined) | – | – | – | -19.8% | 2.01% [at 11.2 µM] | 14.7% [at 11.2 µM] |
| C/C(=C\C(=O)C(C)C1CCC2C3=C(CCC21C)C1(C)CCC(=O)C(C)(C)C1(O)CC3)C(C)(C)O (centres undefined) | – | inactive | inactive | -16.8% | – | – |
| CC(C)C(C)C(O)C1CC23CC(=O)C4(O)C(=C2CCC3C1C)C=CC1(O)CC(O)CCC14C (centres undefined) | – | inactive | inactive | 15.3% | – | – |
| C/C=C(\C)C(=O)O[C@H]1[C@H](O)[C@]2(COC(C)=O)[C@H](O)C[C@]3(C)C(=CCC4[C@@]5(C)CC[C@H](O[C@@H]6O[C@H](C(=O)O)[C@@H](O[C@@H]7O[C@H](CO)[C@@H](O)[C@H](O)[C@H]7O)[C@H](O)[C@H]6O[C@@H]6O[C@H](CO)[C@@H](O)[C@H](O)[C@H]6O)[C@](C)(CO)C5CC[C@]43C)[C@@H]2CC1(C)C (some centres undefined) | – | inactive | inactive | -8.4% | – | – |
